This is a sample that favours compounds with a hit; in the whole collection about 7.9% have one here.
KB-V1 cytotox: KB-V1 MDR subline cytotoxicity | KB-V1 MDR cells viability, CellTiter-Glo, 72 h | Potency, µM (titrated, usually from 46.1 µM), most hits filed as cytotoxic | actives 3.4% (n = 400,000) | AID 1347076; note: % is set by controls: 0 for no effect and ±100 for the full control effect; nearly all actives have a fitted effect of over 60% in size
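Compound-treated KB-V1 multidrug-resistant cells, 72 h, 37 degrees C; viability by CellTiter-Glo. Fitted qHTS curves give the values.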
SW480 rerep: induces DNA re-replication in SW480 colon adenocarcinoma cells | SW480 DNA re-replication, Hoechst DNA content imaging, 48 h | Potency, µM (titrated, usually from 46.1 µM), inactives show at the highest dose re-replication activation, hits mostly activators | actives 1.8% (n = 340,000); note: % of control where 0% means no effect; nearly all actives have a fitted effect of over 55% in size
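SW480 cells exposed to compounds for 48 hr at 37 C, 5% CO2, then Hoechst-stained 40 min. Nuclear DNA content imaged by fluorescence scanning (405 nm excitation, 500-530 nm emission); re-replication scored as increased high-intensity nuclei.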
KB-3-1 cytotox: KB-3-1 parental cell cytotoxicity. KB-3-1 viability, CellTiter-Glo ATP luminescence, 72 h. Potency, µM (titrated, usually from 46.1 µM), most hits filed as cytotoxic. actives 1.4% (n = 400,000); note: % is set by controls: 0 for no effect and ±100 for the full control effect; nearly all actives have a fitted effect of over 60% in size
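Multi-concentration cytotoxicity screen in KB-3-1 cells grown in DMEM lacking phenol red with 10% FBS. After 72 h at 37 °C with compound, ATP-dependent luminescence was recorded.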
MCF10A rereplic: inducers of DNA re-replication in MCF 10A breast cells. AID 624296. Potency, µM (highest dose often 46.1 µM), inactives show at the highest dose activity, positive = re-replication, most hits filed as activators. actives 2.9% (n = 350,000). MCF 10A DNA re-replication, Hoechst nuclear intensity, 48 h; note: % of control where 0% means no effect; nearly all actives have a fitted effect of over 50% in size
HT1080 IDH1KD tx: HT-1080 IDH1 knockdown cell toxicity (counter line); AID 686971; Potency, µM (highest dose often 46.1 µM), without a hit: at the top dose activity, negative = toxicity, hits mostly cytotoxic; HT-1080 IDH1 knockdown viability, ATP luminescence, 48 h; actives 2% (n = 360,000);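 note: 0% = DMSO wells and -100% = cell-free medium wells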
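Luminescent ATP read-out (CellTiter-Glo, 10 min at room temperature) after 48 h compound exposure at 37 °C gave viability of IDH1-knockdown HT-1080 cells. Activity was normalised to DMSO and cell-free wells, then fitted as concentration-response curves.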
HT1080-NT tox: kills 2HG-producing HT-1080-NT fibrosarcoma cells; HT-1080-NT fibrosarcoma viability, CellTiter-Glo ATP luminescence, 48 h; actives 1.6% (n = 360,000); Potency, µM (top dose mostly 46.1 µM), for inactives: at the highest dose activity, negative = less viability, hits mostly cytotoxic;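 note: NT is the 2HG producing partner of a matched IDH1 knockdown line; 0% = DMSO-treated cells and -100% = media-only wells without cells; nearly all actives have a fitted effect of over 55% in size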
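Toxicity toward the 2HG-producing NT line was scored as %Activity, normalised to DMSO and no-cell wells, from CellTiter-Glo luminescence after 48 hours' treatment.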
* = called active by the depositor; i = inactive; ? = inconclusive; / = no result shown; [ ] = another dose, or the depositor's remark. Calls come from the whole dose curve; as a rule, active = well fitted curve in the direction sought with a large enough effect; inconclusive = small, poorly fitted or top-dose-only effect, or another doubt; inactive = no such curve, though single readings can be large; an effect the other way counts as inactive or inconclusive. Potency is the fitted concentration of half-maximal effect.

SMILES	KB-V1 cytotox	SW480 rerep	KB-3-1 cytotox	MCF10A rereplic	HT1080 IDH1KD tx	HT1080-NT tox
O=C(NC(c1ccccc1)c1ccccc1)C1CCCC1	16.4µM*	?	i	-4.4%	10.2%	21.0%
CCOCCOC(=O)c1[nH]c2c(c1C)C(=O)CC(c1cc(OC)c(OC)c(OC)c1)C2 (stereo not given)	i	3.3%	?	-21.6%	-22.3%	-16.0%
Cc1ccc(S(=O)(=O)N2CCC(C(=O)N3CCN(c4ccccn4)CC3)CC2)cc1	/	0.5%	/	?	9.9%	7.5%
COc1ccccc1CNC(=O)c1ccc2nc3[nH]c4ccccc4c3nc2c1	i	?	?	18.4µM*	?	?
S=C(NCc1cccc(Cl)c1)NC1CCCCC1	18.4µM*	-16.6%	?	?	-1.3%	-0.7%
CCCN(CCC)C(=O)c1cc(-c2ccc3c(c2)OCO3)nc2ccccc12	18.4µM*	?	i	?	-28.9%	-13.2%
CCCN(Cc1nnc(-c2cccs2)o1)C(=O)c1cccc(S(=O)(=O)N2CCOCC2)c1	23.1µM*	-3.7%	i	-5.4%	-3.2%	5.0%
CCN(CC(=O)Nc1ccccc1C(F)(F)F)C(=O)/C=C/c1ccc(Cl)c([N+](=O)[O-])c1	i	-1.0%	i	5.2%	-16.8%	-0.9%
c1ccc(CSc2ccc(-c3ccc4c(c3)OCO4)nn2)cc1	i	4.3%	16.4µM*	?	-5.5%	-14.5%
CCN(CC)C1=N/C(=C\c2ccc(OC)cc2)C(=O)N1c1ccccc1	8.2µM*	16.4µM*	i	18.4µM*	-13.0%	-9.9%
Cc1cccc(N2CCc3c2nc2ccc(Br)cc2c3N)c1	i	-2.0%	i	-5.0%	?	?
Cc1ccc(NC(=O)CCCCCCCCCCC2COCCO2)c(C)c1 (stereo not given)	18.4µM*	?	i	-47.6%	10.7%	12.2%
O=C1c2ccccc2CCC12N=NCC2c1ccc(Cl)cc1 (stereo not given)	i	-2.3%	i	-1.1%	1.5%	-2.0%
COc1ccc(NC(=O)N(C)C[C@H]2Oc3ccc(NS(=O)(=O)c4ccccc4)cc3C(=O)N([C@H](C)CO)C[C@@H]2C)cc1	i	2.2%	i	-5.9%	8.3%	5.1%
Cc1cc(C)cc(NC2=CC(=O)CC(c3ccco3)C2)c1 (stereo not given)	16.4µM*	10.5%	i	24.7%	-12.0%	-1.6%
NC(Cc1ccc(Cl)cc1)c1csc(NC(=O)NCC2CCCCC2)n1 (stereo not given)	16.4µM*	/	?	/	16.4µM*	16.4µM*
O=C(Nc1c(Cl)cc([N+](=O)[O-])cc1Cl)c1cc(Cl)cc(Cl)c1O	?	/	18.4µM*	/	/	/
CCCc1nc2oc3c(NCCN(C)C)ncnc3c2c2c1CCCC2	i	?	?	?	?	-19.5%
O=C(O)/C=C\C(=O)Nc1ccccc1C(=O)NC1CCCCC1	i	15.7%	i	1.6%	-3.6%	0.2%
CC(C)C1Cc2c(sc3[nH]c(=S)n(Cc4ccccc4)c(=O)c23)CO1 (stereo not given)	?	?	20.6µM*	?	?	?
CCOC(=O)c1sc2nc(SC)nc(-c3ccc(Cl)cc3)c2c1N	i	?	i	11.9%	16.1%	11.1%
COc1ccc(-c2cc(C(=O)Nc3nc4ccccc4s3)c3ccccc3n2)cc1OC	i	?	i	2.91µM*	-26.0%	-21.3%
COC(=O)[C@@]1(C(C)C)N=C(c2cc(OC)c(OC)c(OC)c2)[C@]2(O1)C(=O)Nc1ccc(F)cc12	i	/	i	/	-14.1%	-8.8%
CCOc1cc(/C=C/C(=O)c2ccc(OC)c(CN3CCOCC3)c2)cc(Br)c1O	?	?	?	?	23.1µM*	?

Bioassay records deposited in PubChem BioAssay by National Center for Advancing Translational Sciences (NCATS).
